Records with an inconclusive call do not appear. Unmarked numbers belong to inactive results. Activity calls are given as the source filed them. Calls come from the whole dose curve; as a rule, active = well fitted activation curve with a large enough effect; inconclusive = small, poorly fitted or top-dose-only effect; inactive = no such curve, though single readings can be large or run the other way. Numbered stars: 1 amine (or outer) side, 2 acyl side, 3 side chain; on linkers, the order of the positions; unused ones are H or OH. Square brackets hold non-standard residues; d marks the D form. Peptide text beside a SMILES is read from it. X2 = CC(C)=CCc1cc(C(O)C(N[*:1])C(=O)[*:2])ccc1O
Target: Cellular tumor antigen p53 (Homo sapiens) (UniProt P04637)
Test: Primary qHTS for small molecule compounds that upregulate eGFP-tagged delta133p53alpha (in N-terminal) cells. (AID 2060322); note: nearly all actives have a fitted effect of over 75% in size;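 for activation: series mostly up to about 56 µM; 0% = DMSO vehicle and 100% = reference activator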
Conditions: NCI-H358 eGFP-delta133p53alpha fluorescence, 24 h; activation: active compounds read high
Method in brief: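 NCI-H358 cells pre-induced 24 h with 10 ng/ml doxycycline to express N-terminal eGFP-delta133p53alpha, then dosed 24 h at 37C without doxycycline; fixed, Hoechst-stained, GFP intensity by laser scanning cytometry, normalized to DMSO (0%) and 57.5 uM 5-azacytidine (100%).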
Potency is the fitted concentration of half-maximal effect.

Sequence of Cellular tumor antigen p53 (Homo sapiens) (P04637 whole entry, looked up): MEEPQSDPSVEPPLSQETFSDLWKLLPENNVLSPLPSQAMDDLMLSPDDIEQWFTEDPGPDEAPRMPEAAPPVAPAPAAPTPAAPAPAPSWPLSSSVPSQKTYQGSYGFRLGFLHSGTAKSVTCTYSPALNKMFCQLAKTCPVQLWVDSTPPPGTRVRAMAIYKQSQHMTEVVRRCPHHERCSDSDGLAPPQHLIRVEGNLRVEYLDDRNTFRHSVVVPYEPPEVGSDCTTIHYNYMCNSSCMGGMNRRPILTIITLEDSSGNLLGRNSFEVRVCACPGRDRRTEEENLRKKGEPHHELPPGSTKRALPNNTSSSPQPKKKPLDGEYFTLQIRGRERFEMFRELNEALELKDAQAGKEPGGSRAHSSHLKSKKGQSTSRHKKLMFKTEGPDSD

SMILES | activation [%] | Potency
CC/C=C\[C@H](O)[C@H](O)C1=C(C)C(=O)[C@]2(O1)C(=O)N[C@@](OC)(C(=O)c1ccccc1)[C@@H]2O | -6.87 | 
C[C@@H]1O[C@@H](OC2C(CO)OC(OCC3OC(OC(=O)[C@]45CCC(C)(C)CC4C4=CCC6[C@@]7(C)CC[C@@H](O)[C@](C)(C(=O)O)C7CC[C@@]6(C)[C@]4(C)CC5)C(O)C(O)C3O)C(O)C2O)[C@H](O)[C@H](O)[C@H]1O (stereo not given in full) | -3.82 | 
CC1OC(OC2C(C)OC(OC3C(O)C(CO)OC(O[C@H]4CC[C@@]5(C)C(CC[C@]6(C)C5CC=C5C7[C@@H](C)[C@H](C)CC[C@]7(C(=O)O)CC[C@]56C(=O)O)C4(C)C)C3O)C(O)C2O)C(O)C(O)C1O (stereo not given in full) | 3.82 | 
CC1(C)CC[C@]2(C(=O)O)CC[C@]3(C)C(=CCC4[C@@]5(C)C(=O)C[C@H](O)[C@@](C)(CO)C5CC[C@]43C)[C@@H]2C1 (stereo not given in full) | -11.5 | 
COc1c2c(c(C)c3c1C(=O)OC3)OC1(C)CC(O)C34OC(OC)(CC(OC(C)=O)C3(C)C1C2)OC4(C)C (stereo not given) | -5.36 | 
Cc1nc2ccc(Oc3ccc(F)cc3)cc2c(=O)n1C[C@H]1CCCN(C(C)C)C1 | -12.4 | 
O=C(O)Cc1cn(C2OCC(O)C(O)C2O[C@@H]2O[C@H](CO)[C@@H](O)[C@H](O)[C@H]2O)c2ccccc12 (stereo not given in full) | 3.82 | 
CC1(C)CC[C@]2(C(=O)O)CC[C@]3(C)C(=CCC4[C@@]5(C)C[C@@H](O)[C@H](O)C(C)(C)C5CC[C@]43C)[C@@H]2[C@@H]1O (stereo not given in full) | -0.893 | 
CC1(C)CC[C@]2(C(=O)O)CC[C@]3(C)C(=CCC4[C@@]5(C)CC[C@H](O[C@@H]6O[C@H](C(=O)O)[C@@H](O[C@@H]7OC[C@@H](O)[C@H](O)[C@H]7O)[C@H](O)[C@H]6O)C(C)(C)C5CC[C@]43C)C2C1O (stereo not given in full) | -1.79 | 
C=C1CC[C@@H]2[C@](C)(CO)[C@H](O)CC[C@@]2(C)[C@@H]1C/C=C1/C(=O)OCC1OC(=O)/C(=C/CO)C(O)C[C@@H]1C(=C)CC[C@@H]2[C@](C)(CO)[C@H](O)CC[C@]21C (stereo not given in full) | 13 | 
CC1=CC(=O)CC(C)(C)C1CCC(C)O[C@@H]1O[C@H](CO)[C@@H](O)[C@H](O)[C@H]1O (stereo not given in full) | -3.57 | 
Cc1cc(Nc2nc(NC(C)c3ncc(F)cn3)ncc2Cl)n[nH]1 (stereo not given) | 8.04 | 
COC1C(=O)CCC2(CO2)C1(O)C1(C)OC1CC=C(C)C (stereo not given) | -9.82 | 
C=C(C(=O)O)[C@@H]1CC[C@@]2(C)CCC[C@@](C)(O)[C@@H]2C1 | 10.7 | 
CC(C)(C)OC(=O)N1CCC(OCc2nc(-c3ccncc3)no2)CC1 | -3.34 | 
C=C(C)[C@@H]1CC[C@]2(C(=O)O)CC[C@]3(C)C(CCC4[C@]5(C)C(CC[C@]43C)C(C)(C)[C@@H](O)[C@@H]5C(=O)O)C12 (stereo not given in full) | -18.3 | 
C=C1CC2[C@]3(C)C(=C(O)C(=O)[C@@]2(C)[C@]2(C(=O)OC)C(=O)C(C)OC(=O)[C@@]12C)C(C)(C)C(=O)CC3O (stereo not given in full) | 18.3 | 
COc1ccc(C2(O)c3ccccc3NC(=O)C2O)cc1 (stereo not given) | -3.82 | 
CC(C)=CCc1cc(C(O)C2NC(=O)CNC(=O)C(Cc3c[nH]c4ccccc34)NC(=O)C3CCCN3C(=O)CNC(=O)C(C(C)C)NC(=O)CNC2=O)ccc1O (stereo not given) (cyclo(G[X2]GVGPW); configuration not given here) | -8.4 | 
COC(=O)/C=C/C12COC(C)(C)C1C(O)C(OC(C)=O)C1(C)C2CCC2(C)C(c3ccoc3)OC(=O)C3OC321 (stereo not given) | 11.5 | 

SMILES | activation [%] | Potency
C[C@@H]1C[C@@H](O)[C@@]23CO[C@]2(CO)C[C@@H](O)CC3[C@@]12CC(c1ccoc1)OC2=O (stereo not given in full) | -7.14 | 
Cc1nc(N2CCN(C(=O)c3ccco3)CC2)c2c3c(sc2n1)CCCC3 | -12.9 | 
CC(C)C1=CCC(C)(O)C(OC2OC(CO)C(O)C(O)C2O)C1 (stereo not given) | -17.6 | 
CC(=O)OC(C)C(C)(O)C(=O)O[C@@H]1CC[C@]2(C)CC(=O)C(=C(C)C)C[C@H]2[C@]1(C)OC(C)=O (stereo not given in full) | 2.29 | 
CC(C)C[C@H](CC(=O)NO)C(=O)N[C@@H](Cc1ccc2ccccc2c1)C(=O)N[C@@H](C)C(=O)NCCN | -11.7 | 
COC(=O)C1=CO[C@@H](O[C@@H]2O[C@H](CO[C@@H]3O[C@H](CO)[C@@H](O)[C@H](O)[C@H]3O)[C@@H](O)[C@H](O)[C@H]2O)[C@@H]2C(CO)=CC[C@H]12 | 8.4 | 
COC(=O)CC[C@@H](C)[C@H]1CC[C@H]2[C@@H]3CC(=O)[C@H]4C[C@H](OC(C)=O)CC[C@]4(C)[C@H]3CC[C@]12C | -4.33 | 
CC1(C)C[C@H]2C3=CCC4[C@@]5(C)CC[C@H](O[C@H]6O[C@H](C(=O)O)[C@@H](O)[C@H](O)[C@H]6O[C@H]6O[C@H](CO)[C@@H](O)[C@H](O)[C@H]6O[C@@H]6O[C@H](CO)[C@@H](O)[C@H](O)[C@H]6O)[C@](C)(CO)C5CC[C@@]4(C)[C@]3(C)CC[C@@]2(C)[C@H](O[C@@H]2OC[C@H](O)[C@H](OC3O[C@H](CO)[C@@H](O)[C@H](O)[C@H]3O)[C@H]2O)[C@@H]1O (stereo not given in full) | -19.8 | 
CC1(C)CC[C@]2(C(=O)OC3OC(CO)C(O)C(O)C3O)CC[C@]3(C)C(=CCC4[C@@]5(C)CC[C@H](OC6OC(C(=O)O)C(O)C(OC7OC(CO)C(O)C(O)C7O)C6O)C(C)(C)C5CC[C@]43C)C2C1 (stereo not given in full) | -22.1 | 
COc1ccnc2[nH]cc(C(=O)C(=O)N3CCN(C(=O)c4ccccc4)CC3C)c12 (stereo not given) | -3 | 
CC(C)S(=O)(=O)NC[C@@H]1CC(c2ccc(N3CCCC3)c(F)c2)=NO1 | 0.333 | 
CC1=C(C(=O)OCc2ccccc2)C(c2ccc(-c3ccccc3)cc2)NC(=O)N1CCCCCC(=O)O (stereo not given) | 12.3 | 
O=C1C=CC2OC(c3ccccc3)C(O)C2O1 (stereo not given) |  | 30.1 µM (active)
CO[C@@H]1[C@]2(O)C(=O)N3/C=C\C(C)(C)c4[nH]c5ccccc5c4/C=C\3C(=O)N2[C@]23[C@H](CO)C(C)(C)N2c2ccccc2[C@]13O | 8.4 | 
CN1C(=O)N(c2cc(Cl)cc(Cl)c2)C(=O)[C@@]1(C)Cc1ccc(Br)cc1 | 5 | 
CC(=O)O[C@@H]1[C@@H](OC(=O)/C=C/c2ccccc2)[C@H](C)O[C@@H](O[C@H]2[C@@H]3C=CO[C@@H](O[C@@H]4O[C@H](CO)[C@@H](O)[C@H](O)[C@H]4O)[C@@H]3[C@@]3(CO)O[C@@H]23)[C@@H]1OC(C)=O | -3.82 | 
COC(=O)C12CCC(C)C(C)C1C1=CCC3C4(C)CCC(OC(C)=O)C(C)(C)C4CCC3(C)C1(C)CC2 (stereo not given) | -12.2 | 
CC(C)CC(=O)OC1OC=C(CO[C@@H]2O[C@H](CO)[C@@H](O)[C@H](O)[C@H]2O)C2CC(O)C(O)(CO)C12 (stereo not given in full) | 15.2 | 
CC1=C(C(=O)OC2OC(COC3OC(CO)C(O)C(O)C3O)C(O)C(O)C2O)C(C)(C)CCC1 (stereo not given) | -14.5 | 
COc1cc2c(cc1OC)N1C(=O)C[C@@]34C=CC[N@+]5([O-])CC[C@H]2[C@H](CC3)[C@@]145 | 5.36 | 
